Test results as given in PubChem BioAssay.
The source made the active and inactive calls.

Experiments:
[1] = binders of probe aFSTL3 on microarray, primary screen, stem cell growth factor project, biochemical, small-molecule microarray, fluorescence 635/667 (AID 1064); conditions: higher = more signal;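 also: measures binding of the biotinylated anti-FSTL3 antibody to printed compounds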
[2] = binders from COS7 lysate, DM2A8 probe, primary screen, torsin A project, cell lysate, small-molecule microarray, fluorescence 635/667 (AID 1065); conditions: higher = more signal, COS7 lysate expressing mutant human TOR1A
[3] = binders of probe aFGF2 on microarray, primary screen, stem cell growth factor project, biochemical, small-molecule microarray, fluorescence 635/667 (AID 1067); conditions: higher = more signal;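 also: measures binding of biotinylated aFGF2 protein to printed compounds on slides; z-score merges feature fluorescence and signal-to-noise across triplicate slides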
[4] = binders of probe aFGF10 on microarray, primary screen, stem cell growth factor project, biochemical, small-molecule microarray, fluorescence 635/667 (AID 1071); conditions: higher = more signal;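 also: score merges 667 nm spot intensity and signal to noise from triplicate slides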
[5] = target: Neurogenic locus notch homolog protein 2 (Homo sapiens) (UniProt Q04721); assay: Notch2 binders on small-molecule microarrays, primary screen, biochemical, small-molecule microarray, 635 nm fluorescence, stem cell growth factors (AID 1073); conditions: Notch2 binding, higher = more signal
[6] = target: Pro-neuregulin-1, membrane-bound isoform (Homo sapiens) (UniProt Q02297); assay: NRG1 binders on small-molecule microarrays, primary screen, psychiatric disease protein project, biochemical, small-molecule microarray, fluorescence 635/667 (AID 1075); conditions: NRG1 binding, 635 nm fluorescence, higher = more signal;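 also: score combines 667 nm spot fluorescence with signal to noise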
[7] = test system: Neuregulin-1 EGF-like domain; assay: binders of neuregulin-1 EGF-like domain, primary screen, biochemical, small-molecule microarray, 635 nm fluorescence (AID 1081); conditions: small-molecule microarray binding, higher = more signal;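 also: binding of the protein to compounds printed on small-molecule microarray slides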
[8] = FRG1 promoter luciferase signal modulators, primary screen, FRG1 inhibition for FSHD, cell-based, C2C12 myotubes, firefly/Renilla luciferase, luminescence (AID 1084); conditions: higher = more signal, called active from +8 up or from −8 down
[9] = binders of probe aFST on microarray, primary screen, stem cell growth factor project, biochemical, small-molecule microarray, fluorescence 635/667 (AID 1086); conditions: higher = more signal;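 also: score merges 667 nm fluorescence with signal-to-noise of each printed compound spot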
[10] = binders of probe aHhip on microarray, primary screen, stem cell growth factor project, biochemical, small-molecule microarray, fluorescence 635/667 (AID 1087); conditions: higher = more signal;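 also: score merges spot fluorescence at 667nm with spot signal to noise ratio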

Sequence of Neurogenic locus notch homolog protein 2 (Homo sapiens) (Q04721 whole entry, looked up, canonical isoform): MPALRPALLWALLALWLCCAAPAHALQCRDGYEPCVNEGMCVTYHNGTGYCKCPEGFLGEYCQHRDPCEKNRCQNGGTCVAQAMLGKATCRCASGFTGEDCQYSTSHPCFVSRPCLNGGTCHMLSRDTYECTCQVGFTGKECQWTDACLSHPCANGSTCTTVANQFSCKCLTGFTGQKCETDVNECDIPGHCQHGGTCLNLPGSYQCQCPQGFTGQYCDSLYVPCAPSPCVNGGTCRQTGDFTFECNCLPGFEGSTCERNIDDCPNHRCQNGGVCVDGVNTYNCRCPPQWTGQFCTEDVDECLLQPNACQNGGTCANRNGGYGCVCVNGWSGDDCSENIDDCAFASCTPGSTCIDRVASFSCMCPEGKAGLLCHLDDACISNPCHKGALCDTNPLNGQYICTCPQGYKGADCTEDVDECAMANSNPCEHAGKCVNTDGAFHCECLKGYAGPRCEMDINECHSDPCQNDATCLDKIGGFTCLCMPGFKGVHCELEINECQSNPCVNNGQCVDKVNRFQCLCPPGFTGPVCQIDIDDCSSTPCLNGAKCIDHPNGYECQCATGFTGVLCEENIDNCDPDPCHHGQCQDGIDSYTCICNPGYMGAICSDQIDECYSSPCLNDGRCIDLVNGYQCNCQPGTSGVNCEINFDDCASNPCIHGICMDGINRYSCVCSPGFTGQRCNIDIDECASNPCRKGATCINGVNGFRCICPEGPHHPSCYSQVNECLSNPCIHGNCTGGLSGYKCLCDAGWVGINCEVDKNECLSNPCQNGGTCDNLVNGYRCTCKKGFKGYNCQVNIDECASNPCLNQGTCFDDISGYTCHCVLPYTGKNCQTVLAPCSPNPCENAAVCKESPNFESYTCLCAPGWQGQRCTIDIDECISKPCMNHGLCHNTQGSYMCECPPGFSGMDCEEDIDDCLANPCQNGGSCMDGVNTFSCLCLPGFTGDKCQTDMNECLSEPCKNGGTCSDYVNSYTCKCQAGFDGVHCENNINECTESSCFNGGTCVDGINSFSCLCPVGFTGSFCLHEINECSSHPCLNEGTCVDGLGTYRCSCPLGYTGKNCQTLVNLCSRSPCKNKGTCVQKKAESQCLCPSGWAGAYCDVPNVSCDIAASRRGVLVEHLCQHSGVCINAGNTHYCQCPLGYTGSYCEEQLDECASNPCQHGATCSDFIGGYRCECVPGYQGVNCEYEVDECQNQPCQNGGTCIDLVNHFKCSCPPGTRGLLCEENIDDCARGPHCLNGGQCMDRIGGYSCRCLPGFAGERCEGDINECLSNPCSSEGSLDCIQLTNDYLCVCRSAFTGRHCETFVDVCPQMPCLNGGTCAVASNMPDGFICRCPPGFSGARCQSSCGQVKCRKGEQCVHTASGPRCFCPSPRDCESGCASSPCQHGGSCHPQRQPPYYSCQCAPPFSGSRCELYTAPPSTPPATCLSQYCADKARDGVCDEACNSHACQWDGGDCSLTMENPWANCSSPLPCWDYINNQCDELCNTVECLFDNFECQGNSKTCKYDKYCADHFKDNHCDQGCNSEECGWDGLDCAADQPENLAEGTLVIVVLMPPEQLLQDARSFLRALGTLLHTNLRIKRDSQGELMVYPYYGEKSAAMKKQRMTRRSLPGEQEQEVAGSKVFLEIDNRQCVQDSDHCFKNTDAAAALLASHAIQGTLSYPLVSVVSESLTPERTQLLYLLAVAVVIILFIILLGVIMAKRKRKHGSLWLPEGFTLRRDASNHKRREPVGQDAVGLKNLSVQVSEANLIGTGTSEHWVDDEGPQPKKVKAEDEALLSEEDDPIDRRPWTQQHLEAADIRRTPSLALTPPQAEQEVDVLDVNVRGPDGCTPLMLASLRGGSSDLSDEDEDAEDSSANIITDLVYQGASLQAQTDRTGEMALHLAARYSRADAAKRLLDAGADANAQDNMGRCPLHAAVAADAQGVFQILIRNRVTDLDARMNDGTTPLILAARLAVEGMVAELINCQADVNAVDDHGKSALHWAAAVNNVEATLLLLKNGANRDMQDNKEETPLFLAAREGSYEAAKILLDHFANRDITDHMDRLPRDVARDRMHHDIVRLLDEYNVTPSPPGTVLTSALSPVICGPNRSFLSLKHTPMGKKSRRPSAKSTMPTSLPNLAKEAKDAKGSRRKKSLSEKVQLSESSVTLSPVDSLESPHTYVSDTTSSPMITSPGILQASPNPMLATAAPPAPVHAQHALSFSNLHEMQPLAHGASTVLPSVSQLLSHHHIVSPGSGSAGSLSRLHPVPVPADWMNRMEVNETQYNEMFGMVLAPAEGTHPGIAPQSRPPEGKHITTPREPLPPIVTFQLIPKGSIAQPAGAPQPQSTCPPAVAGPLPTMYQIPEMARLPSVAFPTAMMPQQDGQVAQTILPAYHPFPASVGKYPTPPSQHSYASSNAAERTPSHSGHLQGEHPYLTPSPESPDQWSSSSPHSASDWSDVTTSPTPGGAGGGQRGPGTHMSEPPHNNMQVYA
Sequence of Pro-neuregulin-1, membrane-bound isoform (Homo sapiens) (Q02297 whole entry, looked up, the tested form may be a part, canonical isoform): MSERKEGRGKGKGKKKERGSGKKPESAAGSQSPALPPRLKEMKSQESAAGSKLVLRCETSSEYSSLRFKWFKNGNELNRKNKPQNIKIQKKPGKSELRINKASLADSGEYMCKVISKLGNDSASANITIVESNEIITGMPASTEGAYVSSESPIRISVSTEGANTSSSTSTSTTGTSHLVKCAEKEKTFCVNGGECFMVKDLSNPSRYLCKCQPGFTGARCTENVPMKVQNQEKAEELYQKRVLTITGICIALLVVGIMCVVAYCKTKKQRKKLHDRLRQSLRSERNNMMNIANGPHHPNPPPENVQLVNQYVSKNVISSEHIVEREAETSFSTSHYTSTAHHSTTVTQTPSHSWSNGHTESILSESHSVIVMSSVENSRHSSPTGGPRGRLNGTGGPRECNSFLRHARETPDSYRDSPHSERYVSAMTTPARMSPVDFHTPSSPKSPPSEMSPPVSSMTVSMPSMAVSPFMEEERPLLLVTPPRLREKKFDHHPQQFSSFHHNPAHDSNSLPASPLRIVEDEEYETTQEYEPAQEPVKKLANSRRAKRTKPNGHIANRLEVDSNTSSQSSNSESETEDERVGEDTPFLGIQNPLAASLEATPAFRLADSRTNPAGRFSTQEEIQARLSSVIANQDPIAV

| SMILES | composite z-score [1] | composite z-score [2] | composite z-score [3] | composite z-score [4] | composite z-score [5] | composite z-score [6] | composite z-score [7] | z-score [8] | composite z-score [9] | composite z-score [10] |
| --- | --- | --- | --- | --- | --- | --- | --- | --- | --- | --- |
| CCC[C@@H]1C=C(C(=O)O)[C@H](c2ccc(C)cc2)N1S(=O)(=O)c1ccc(C)cc1 | -0.0973 | 0.0641 | 0.0485 | 0.854 | 1.35 | 1.79 | 1.26 | -1.09 (inactive) | 0.648 | 0.099 |
| CC(C)c1ccc(NN2C(C(O)c3cccc(O)c3)C=CC3C(=O)N(c4ccccc4)C(=O)C32)cc1 (stereo not given) | 0.0067 | 0.422 | 0.0864 | 0.618 | 1.57 | 1.97 | 1.3 | -1.04 (inactive) | 1.33 | 0.122 |
| C=C[C@@H](COC(C)=O)N(Cc1ccccc1[N+](=O)[O-])S(=O)(=O)c1ccc(Br)cc1 | 0.0537 | 0.98 | 0.033 | 0.372 | 1.01 | 0.939 | 0.974 | -3.14 (inactive) | 0.399 | 0.0524 |
| COCCOC(=O)N1C(=O)[C@@]2(c3cc(C#CCNC(N)=O)ccc31)[C@H](c1ccc(O)cc1)N1[C@H](c3ccccc3)[C@H](c3ccccc3)OC(=O)[C@H]1[C@@H]2C(=O)Nc1nc2ccccc2s1 | 0.764 | 0.172 | -0.0736 | 0.826 | 1.27 | 0.787 | 0.297 | -0.0332 (inactive) | 0.522 | -0.0994 |
| O=C1O[C@@H](c2ccccc2)[C@@H](c2ccccc2)N2[C@@H](c3ccc(O)cc3)[C@]3(C(=O)Nc4ccc(C#CC5=CCCCC5)cc43)[C@@H](C(=O)O)[C@H]12 | 0.638 | 1.56 | -0.0908 | 0.725 | 0.798 | 1.2 | 1.14 | -0.611 (inactive) | 0.437 | 0.0274 |
| COC(=O)[C@@]1(Cc2ccc(F)cc2)[C@H]2c3cc(C(=O)N4CCCC4)n(Cc4cccc5ccccc45)c3C[C@H]2CN1C(=O)c1ccccc1 | 0.242 | 0.312 | 0.148 | 0.62 | 1.57 | 2.16 | 1.35 | 0.272 (inactive) | 0.558 | 0.762 |
| C=CC[C@@H](OC(=O)Nc1ccc(OC)cc1)c1ccc(O)c2ccccc12 | -0.316 | 0.129 | -0.0364 | 0.224 | 0.746 | 0.263 | 1.08 | 6.38 (inactive) | 0.56 | -0.0296 |
| CC(C)(C)OC(=O)CC[C@@]1(C(=O)NCCN2CCOCC2)N=C(c2ccc(OCCCO)cc2)O[C@@H]1c1ccccc1 | 1.11 | 1.4 | 0.0189 | 0.262 | 1.28 | 1.75 | 1.2 | 0.951 (inactive) | 0.972 | 0.167 |
| C=CCOC(=O)[C@H]1[C@@H]2C(=O)O[C@@H](c3ccccc3)[C@@H](c3ccccc3)N2[C@@H](c2ccc(OCCOC(=O)[C@@H]3C[C@@H]4C(=O)N5CCC[C@H]5C(=O)N4[C@@H]3c3ccc(O)cc3)cc2)[C@]12C(=O)Nc1ccccc12 | -0.212 | 0.434 | -0.108 | 0.282 | 0.356 | 0.771 | 1.28 | -0.105 (inactive) | 0.328 | -0.249 |
| CCOC(=O)C1=CCC(c2ccc([N+](=O)[O-])cc2)N(S(=O)(=O)c2ccc(C)cc2)C1 (stereo not given) | 0.557 | -0.0288 | -0.0878 | 0.294 | 0.716 | 0.459 | 0.81 | -2.47 (inactive) | 0.406 | -0.174 |
| CCCN1C(=O)[C@@]2(CCC(=O)OC(C)(C)C)N=C(c3ccc(OCCCO)cc3)O[C@H]2c2ccccc21 | -0.0952 | 0.108 | -0.0243 | 0.102 | 0.312 | 0.0163 | 0.959 | -1.22 (inactive) | 0.0225 | -0.191 |
| COCCOC(=O)N1C(=O)[C@@]2(c3cc(C#CCNC(N)=O)ccc31)[C@H](C(=O)N1CCc3cc(OC)c(OC)cc3C1)[C@H]1C(=O)O[C@H](c3ccccc3)[C@H](c3ccccc3)N1[C@@H]2c1ccc(OCCO)cc1 | -0.222 | 0.388 | -0.0293 | 0.392 | 0.578 | 0.0155 | 0.172 | 0.363 (inactive) | 0.536 | 0.12 |
| CCCC[C@@H]1C[C@H]1[C@@H](NC(=O)c1ccc(-c2ccccc2)cc1)c1ccc(-c2ccccc2)cc1 | -0.129 | 0.0257 | 0.702 | 0.711 | 0.286 | 0.0352 | 0.217 | -1.11 (inactive) | 0.0469 | 0.107 |
| O=C1C2C=CC(C(O)c3cccs3)N(Nc3ccccc3F)C2C(=O)N1c1ccccc1 (stereo not given) | -0.111 | 0.28 | -0.0951 | 0.711 | 0.92 | 1.07 | 1.17 | 0.69 (inactive) | 0.267 | -0.196 |
| COc1ccc(C(O)C2C=CC3C(=O)N(c4ccccc4)C(=O)C3N2Nc2ccc([N+](=O)[O-])cc2)cc1OCc1ccccc1 (stereo not given) | 2 | -0.14 | 0.649 | 1.06 | 1.29 | 2.06 | 1.26 | 0.565 (inactive) | 2.36 | 1.2 |
| COCCOC(=O)N1C(=O)[C@@]2(c3cc(C#CCNC(N)=O)ccc31)[C@H](c1ccc(OCCO)cc1)N1[C@H](c3ccccc3)[C@H](c3ccccc3)OC(=O)[C@H]1[C@@H]2C(=O)N1CCc2cc(OC)c(OC)cc2C1 | 0.187 | -0.0389 | -0.051 | 0.164 | 0.638 | 0.156 | 0.371 | 1.08 (inactive) | 0.883 | 0.327 |
| C=CC(=C)C1=CCO[C@@H]1[C@H]1CCCN1S(=O)(=O)c1ccccc1[N+](=O)[O-] | -0.552 | 0.162 | -0.0716 | 0.138 | 1.07 | 0.832 | 1.01 | -0.788 (inactive) | 0.358 | -0.271 |
| Cc1ccc(S[C@]2(C(=O)NCc3ccccc3)CC(=O)N(Cc3ccccc3Cl)[C@@H]2c2ccc(CO)cc2I)cc1 | 0.715 | -1.06 | -0.104 | -0.638 | -0.848 | 0.288 | 0.539 | -0.0143 (inactive) | -0.319 | -0.0645 |
| CC(C)N1C(=O)C[C@@](C(=O)NCc2ccccc2)(c2ccc([N+](=O)[O-])cc2)[C@H]1c1ccc(CO)cc1 | 0.539 | 1.22 | -0.138 | -0.136 | 0.0796 | -0.524 | 1.25 | 0.167 (inactive) | -0.699 | -0.201 |
| NCCCCCCNC(=O)[C@H]1C[C@H]2C(=O)NCC(=O)N2[C@H]1c1cccc(OCCO)c1 | -0.196 | 0.615 | -0.0647 | 0.477 | 0.363 | 0.933 | 1.13 | 1.03 (inactive) | 0.0417 | -0.0994 |
| CC(C)OC(=O)CC(=O)CC(O)c1ccc(C#N)cc1 (stereo not given) | 0.401 | 0.435 | 0.0798 | 0.356 | 1.29 | 0.366 | 0.552 | -0.711 (inactive) | 0.712 | 0.0722 |
| CN(C)CCCNC(=O)[C@@]1(Cc2ccccc2I)c2ccccc2C(=O)N(Cc2ccccc2C(F)(F)F)[C@H]1c1ccc(CO)cc1 | 0.459 | -1.14 | -0.22 | -0.935 | -0.936 | 1.74 | 1.23 | -1.1 (inactive) | -0.309 | -0.0645 |
| COc1cc2c(cc1OC)CN(C(=O)[C@@H]1[C@H]3C(=O)O[C@H](c4ccccc4)[C@H](c4ccccc4)N3[C@H](c3ccccc3OCCO)[C@@]13C(=O)Nc1ccc(C#CCNC(N)=O)cc13)CC2 | 0.309 | 0.586 | 0.0564 | 0.837 | 0.936 | 0.852 | 1.07 | 0.297 (inactive) | 0.237 | -0.074 |
| CCOC(=O)[C@H]1C/C=C/C[C@H](C(=O)OCC)C(=O)O[C@H]2[C@@H](OC)O[C@H](CO)[C@@H](OC(=O)Nc3ccc4c(c3)OCO4)[C@@H]2OC1=O | -0.267 | 0.451 | 0.0302 | 0.718 | 0.235 | 1.5 | 1.25 | 0.891 (inactive) | 0.0008 | -0.212 |
| N#Cc1ccc(NN2C(C(O)c3cccs3)C=CC3C(=O)N(c4ccccc4)C(=O)C32)cc1 (stereo not given) | 0.106 | 0.145 | 0.0887 | 0.546 | 1.47 | 1.93 | 1.06 | -0.911 (inactive) | 0.632 | -0.236 |
| Cc1ccc(S[C@]2(C(=O)NCCN3CCOCC3)CC(=O)N(Cc3cc(C(F)(F)F)cc(C(F)(F)F)c3)[C@@H]2c2ccc(CO)cc2I)cc1 | 0.428 | -0.542 | -0.131 | -0.44 | -0.297 | 1.98 | 0.0049 | 0.679 (inactive) | 0.0607 | 0.0333 |
| CC(C)CNC(=O)[C@@]1(c2ccc([N+](=O)[O-])cc2)CC(=O)N(CC23CC4CC(CC(C4)C2)C3)[C@@H]1c1ccc(CO)cc1I | 0.483 | 0.699 | -0.0226 | 0.26 | 1.34 | 0.168 | 1.29 | -1.52 (inactive) | 0.283 | -0.0994 |
| O=C1O[C@@H](c2ccccc2)[C@@H](c2ccccc2)N2[C@@H](c3ccc(O)cc3)[C@]3(C(=O)Nc4ccc(C#CC5(O)CCCCCC5)cc43)[C@@H](C(=O)N3CCCCCCC3)[C@H]12 | 2.55 | 2 | 0.764 | 0.876 | 1.66 | 2.49 | 1.27 | -0.849 (inactive) | 2.79 | 0.67 |
| O=C(CS)NCCCCCCNC(=O)[C@@H]1C[C@@H]2C(=O)N3CCC[C@H]3C(=O)N2[C@@H]1c1ccc(O)cc1 | 0.525 | 0.0083 | -0.111 | 0.589 | -0.473 | 0.494 | 1.38 | 0.999 (inactive) | -0.28 | -0.254 |
